# Compound activity deposited in PubChem BioAssay by National Center for Advancing Translational Sciences (NCATS).
# Only some compounds are listed: those with a hit (about 7.3% of all), similar ones and a draw of the others.
# FMDV antiviral = antivirals against foot and mouth disease virus; FMDV antiviral cell-based qHTS; AID 1159524; 1.2% of 410,000 active; Potency, µM (titrated, usually from 57.9 µM), for the others: at the top dose activity change, negative = inhibition, usual class: inhibitors; calls by dose curve; tested in HEK293T cells; further: read-out not given here; potency means the concentration at half of the fitted maximal effect; nearly all actives have a fitted effect of over 45% in size
# AmpC inh detg = blocks E. coli AmpC beta-lactamase in detergent assay; AmpC hydrolysis of nitrocefin, absorbance 480 nm, 0.01% Triton; Potency, µM (titrated, usually from 114 µM), for the others: at the highest dose activity change, negative = inhibition, actives largely listed as inhibitors; P00811; AID 485294; 0.041% of 370,000 active;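 further: potency means the concentration at half of the fitted maximal effect; 0% = no-compound wells and -100% = no-enzyme wells; nearly all actives have a fitted effect of over 25% in size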
# Target sequence (P00811 whole entry, looked up): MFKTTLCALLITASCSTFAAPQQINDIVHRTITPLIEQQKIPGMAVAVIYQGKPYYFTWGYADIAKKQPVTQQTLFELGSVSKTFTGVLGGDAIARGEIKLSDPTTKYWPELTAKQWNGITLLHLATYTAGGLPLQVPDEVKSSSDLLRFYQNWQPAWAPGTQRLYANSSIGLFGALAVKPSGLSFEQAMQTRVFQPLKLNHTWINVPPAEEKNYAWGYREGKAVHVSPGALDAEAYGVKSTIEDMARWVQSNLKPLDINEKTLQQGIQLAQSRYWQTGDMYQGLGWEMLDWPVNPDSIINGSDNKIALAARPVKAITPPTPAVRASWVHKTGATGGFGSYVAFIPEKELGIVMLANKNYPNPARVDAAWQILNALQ
#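 AmpC (5.3 nM in the dispensed reagent) in 20 mM phosphate pH 7.0 with 0.01% (detergent screen) or 0.0001% Triton X-100 was preincubated with compounds for 15 min at room temperature. Nitrocefin was then added from an 800 uM solution, and hydrolysis was followed at 480 nm.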
# AmpC no deterg = blocks E. coli AmpC beta-lactamase in detergent-free assay | P00811 | Potency, µM (top dose mostly 57.1 µM), inactives show top-dose activity change, negative = inhibition, actives largely listed as inhibitors | 0.52% of 330,000 active | AmpC nitrocefin hydrolysis, absorbance 480 nm, 0.0001% Triton;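 further: potency means the concentration at half of the fitted maximal effect; plate controls were no compound for no effect and no enzyme for full effect; nearly all actives have a fitted effect of over 20% in size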
#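 20 mM phosphate pH 7.0 + 0.01% (detergent screen) or 0.0001% Triton X-100; 5.3 nM AmpC reagent; cpd preinc 15 min RT; nitrocefin (800 uM stock) to start; A480 q20 s × 4 min; Activity was normalised to no-enzyme and no-compound control wells.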
# HCMV antiviral = inhibitors of human cytomegalovirus; HFF cells, HCMV-luciferase reporter, 72 h; stronger effect = lower value; activity change, negative = inhibition, % at 57.5 µM; 4.5% of 410,000 active; in the data active means activity change below about -60%; inconclusive means no clear call, values can overlap the other calls; inactive means above about -39%
#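 Steps: HFFs plated, 16 h 37C; compounds added; HCMV-luciferase added to MOI 1 PFU/cell; 72 h 37C; OneGlo reagent, 5 min room temperature; luminescence read, normalized to controls.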
# HCV inhibitor = inhibitors of hepatitis C virus infection; Huh7.5.1 HCVcc-Cre infection, luciferase reporter, 44 h; Potency, µM (top dose mostly 41.8 µM), for inactives: top-dose activity change, negative = inhibition, hits mostly inhibitors; 3.4% of 340,000 active; AID 651820; further: potency means the concentration at half of the fitted maximal effect
#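 After 44 h co-culture of compound, cells and HCVcc-Cre (~0.5 moi), substrate is added for 15 min at room temperature and luciferase measured over 15 sec. Cells were seeded at 1,000/well and pre-cultured 4 h.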
# The depositor's hits bear a star; ? = inconclusive; nt = not tested or not shown; + = active, no number; [ ] = dose if it differs, or a comment. Unless noted, the call rests on the fitted dose curve; in most records, active means well fitted curve in the direction sought with a large enough effect; inconclusive means small, poorly fitted or top-dose-only effect, or another doubt; inactive means no such curve, though single readings can be large; an effect the other way counts as inactive or inconclusive. Unless noted, on the % scale 0 is the no-effect control and ±100 the full control effect.
SMILES,FMDV antiviral,AmpC inh detg,AmpC no deterg,HCMV antiviral,HCV inhibitor
O=C(c1cc2nc(-c3cccs3)cc(C(F)(F)F)n2n1)N1CCCc2ccccc21,0.0%,4.3%,-19.4%,?,10µM*
CNC(=S)SCCOc1ccccc1C,40.4%,?,-16.2%,-68.6*,38.7%
Cc1nc2ccccn2c1-c1csc(Nc2cccc(O)c2)n1,?,-6.1%,10.8%,?,0.891µM*
O=C(NCCCO)c1cc2c([nH]c3ccccc32)c(-c2ccccc2)n1,-28.8%,-1.6%,-2.4%,-27.8,10µM*
Cc1ccc(-n2c(C)nn(Cc3ccc([N+](=O)[O-])cc3)c2=O)cc1,-13.2%,-5.9%,1.4%[2.29 µM],-82.4*,-12.2%
CCCNC(=O)[C@H]1[C@H](CO)[C@H]2Cn3c(ccc(-c4ccc(F)cc4)c3=O)[C@@H]1N2C(=O)NC(C)C,nt,nt,nt,-11.5,nt
Cc1cc(N=Cc2c(O)n(-c3cccc(Cl)c3)c(=O)c3ccccc23)no1,-18.2%,-1.2%,?,-60.2*,15.6%
CC(C)[C@H](NC(=O)c1ccccc1Cl)C(=O)Nc1nc(-c2ccccn2)cs1,?,9.6%,-10.0%,-82.7*,?
CCc1ccc(-n2c(SC(CC)C(=O)N(CC)CC)nc3n[nH]c(C)c3c2=N)cc1 (stereo not drawn),?,2.0%,nt,-83.6*,nt
O=C1CCC[C@H]2[C@@H](Cc3ccccc3)[C@@H](NS(=O)(=O)c3ccc4ccccc4c3)CC[C@]23CCCN13,nt,nt,nt,2.9,nt
Cc1ccc(-c2noc(C3CCCN(S(=O)(=O)c4ccc5ccccc5c4)C3)n2)o1 (stereo not drawn),nt,?,-18.0%,?,-0.4%
COc1ccc(C(=O)NCCn2cc(SCc3cccc(F)c3)c3ccccc32)cc1OC,17.8µM*,1.8%,nt,?,nt
O=C(Cn1cc(SCc2c(F)cccc2Cl)c2ccccc21)N1CCCC1,17.9%,-6.0%,nt,-31.4,nt
COc1c(O)cc(O)c2c(=O)cc(-c3ccccc3)oc12,56.1%,nt,-21.4%,10.1,?
C1=C(c2ccc3c(c2)CN(Cc2cccn2-c2ncccn2)CCO3)Cc2ccccc21,-10.2%,nt,nt,nt,nt
CC(=O)N1Cc2ccccc2CC1C(=O)NCc1ccccc1F (stereo not drawn),-8.6%,0.7%,-16.6%,-20.0,5.1%
CCOC(=O)Cn1c(CN(C)Cc2ccccc2)nc2c1c(=O)n(C)c(=O)n2C,14.1µM*,nt,nt,-8.2,?
CC(C)C[C@@H](CN1CCCC1CN1C(=S)NC[C@@H]1Cc1ccc(O)cc1)N1C[C@H](Cc2ccccc2)N(CC2CCCCC2)C1=S (stereo partly drawn),?,nt,nt,-70.5*,22.4µM*
COCCCNC(=O)c1ccc2c(c1)CCN2S(C)(=O)=O,14.2%,-3.0%,nt,34.8,-24.1%
COc1ccccc1/C=N/Nc1cc(C)nc2ccc(C)cc12,4.3%,-4.0%,43.8%,26.8,?
CC(=O)Oc1c(S(=O)(=O)c2ccc(C)cc2)c(C)nn1C(C)(C)C,-18.6%,-5.1%,13.6%,12.2,26.1%
Cc1ccc(/C=C/C(=O)OC(C)C(=O)Nc2ncc(Cl)cc2Cl)o1 (stereo not drawn),-24.2%,5.3%,-18.7%,-98.1*,-4.3%
COC(=O)c1cc(=O)n(CCc2ccccc2F)c(=Nc2ccc(F)c(Cl)c2)s1,15.8µM*,-4.8%,1.1%,?,7.94µM*
CN(C(=O)CSc1nc2ccc(NC(=O)c3ccccc3)cc2s1)c1ccccc1,?,-4.1%,nt,-19.6,nt
Cc1cccc(CCN2C(Nc3ccccc3)=NC[C@@H]2C)c1,-10.0%,-13.5%,-15.7%,-26.4,-5.6%
SMILES,FMDV antiviral,AmpC inh detg,AmpC no deterg,HCMV antiviral,HCV inhibitor
CN(Cc1ccc(Cl)cc1)C(=O)c1cc(S(=O)(=O)N2CCOCC2)ccc1N1CCCC1,-11.2%,-20.9%,?,-19.6,-28.9%
CCOC(=O)[C@@H]1CSCCS(=O)(=O)N1C(=O)[C@H](C)NC(=O)OC(C)(C)C,nt,nt,nt,-3.7,nt
COc1ccccc1C(=O)Nc1ncc2c(n1)CC(c1ccco1)CC2=O (stereo not drawn),nt,?,-12.0%,-84.3*,?
Cc1ccccc1Nc1nc(N)nc(COC(=O)c2cccn2C)n1,52.5%,-19.1%,-7.8%,20.7,?
CC1CCN(c2ccc(-c3cccc(NC(=O)C(F)(F)F)c3)nn2)CC1,15.8µM*,-9.5%,-32.2%,-4.1,-19.6%
CS(=O)(=O)c1cccc(C(=O)OCC(=O)NC(=O)Nc2ccccc2F)c1,-6.7%,nt,-17.0%,-38.3,11.4%
Cc1ccccc1OCCn1cnc2c(N)ncnc21,5.8%,8.0%,-7.0%,-11.9,13.2%
O=C(Nc1ccc(Cl)cc1)c1cccc(N2C(=O)C3C4CCC(C4)C3C2=O)c1 (stereo not drawn),31.6µM*,-2.0%,-17.0%,?,?
CNc1ccc(S(=O)(=O)NCC(=O)NCCCc2ccccc2)cc1[N+](=O)[O-],29.3%,1.9%,-6.7%,nt,3.1%
CC(c1ccccc1C(O)(c1ccccc1)c1ccccc1)N(C)C (stereo not drawn),-13.7%,-12.1%,42.1%,-68.8*,6.3%
COCCN1CCn2c(nc3cc(NC(=O)c4cccs4)ccc32)C1,nt,-3.0%,-5.9%,67.8,-11.7%
COc1ccccc1N1CCN(c2ncnc3c2cnn3-c2cc(Cl)ccc2C)CC1,11.2µM*,4.7%,nt,?,nt
CC1CN(c2ccc([N+](=O)[O-])c(NCCOc3ccccc3)c2)CCN1 (stereo not drawn),7.1%,8.2%,7.0%,39.1,10µM*
c1ccc2c(c1)[nH]c1ccccc12,-9.7%,nt,nt,nt,12.6%
CC(C)(C)NCC(=Cc1ccccc1)C(=O)c1ccccc1,8.91µM*,nt,nt,-97.6*,?
COc1ccc(NC(=O)CS(=O)(=O)c2cn(CC(=O)N3CCCC3)c3ccccc23)c(OC)c1,-4.9%,-13.0%,30.2%,-38.4,-5.0%
Cc1ccc(-n2c(=O)c3c4c(sc3n(CC(=O)C(C)(C)C)c2=O)CCCCC4)cc1C,-11.0%,-2.5%,nt,-10.7,nt
COc1cc(Cl)c(C)cc1N1C(=O)[C@@H]2C[C@H]1CN2Cc1ccccn1,-10.6%,nt,nt,nt,nt
O=c1cc(-c2ccc(O)cc2)oc2ccc(O)cc12,27.3%,-6.9%,-33.3%,84.2,31.6µM*
CCOC(=O)/C(=C\c1cn(C)c2ccccc12)[N+](=O)[O-],28.2µM*,-1.3%,-9.3%,89.6,7.5%
O=C(Nc1cccc(Cl)c1)C1CCCN1S(=O)(=O)c1cccc2cccnc12 (stereo not drawn),-7.5%,15.6%,nt,14.0,nt
COCc1ccc(O)c2ncccc12,-28.6%,1.2%,-0.6%,-94.1*,5.62µM*
COc1ccc(-n2c(Cc3cccn3C)nnc2SCC(=O)Nc2ccccc2)cc1,-2.2%,-8.7%,?,-16.9,9.2%
CN1/C(=C\C(=O)C[n+]2ccc(C(=O)c3ccccc3)cc2)C(C)(C)c2ccccc21,-32.1%,-3.6%,39.3%,-94.7*,?
CCN1CCN(Cc2ccc(NC(=O)c3cc(NC(=O)c4nccnc4N)cc(OC)c3)cc2C(F)(F)F)CC1,-9.8%,5.6%,62.2%,-1.3,-19.8%[8.37 µM]
